In the library only some 8.1% were active in any assay of this set; here they are far more common.
SW480 rerep = A quantitative high throughput screen for small molecules that induce DNA re-replication in SW480 colon adenocarcinoma cells | SW480 DNA re-replication, Hoechst DNA content imaging, 48 h | Potency, µM (top dose mostly 46.1 µM), without a hit: at the top dose re-replication activation, most hits filed as activators | 1.8% of 340,000 active | AID 624297, 2012; note: % of control where 0% means no effect; nearly all actives have a fitted effect of over 55% in size
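250 cells/well; 23 nL cpd via pin tool; 48 hr, 37 C, 5% CO2; Hoechst 40 min; imager read of total nuclear intensity, ex 405/em 500-530 nm.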
ELG1 repair inh = qHTS screen for small molecules that inhibit ELG1-dependent DNA repair in human embryonic kidney (HEK293T) cells expressing luciferase-tagged ELG1; HEK293T ELG1-luciferase reporter, luminescence, 16 h; DNA damage induced by 5-fluorouridine; Potency, µM (doses to about 46.1 µM), for inactives: at the top dose activity change, negative = inhibition, hits mostly inhibitors; 2.3% of 330,000 active; note: % is set by controls: 0 for no effect and ±100 for the full control effect; nearly all actives have a fitted effect of over 55% in size
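DMSO vehicle served as the neutral condition. Each well held 2,000 cells given 5-fluorouridine plus compound; after 16 hr at 37 °C/5% CO2, ONE-Glo was added and luciferase measured 30 min later.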
KB-3-1 cytotox = qHTS assay for MDR1-selective chemotherapeutics: Primary screen using the parental adenocarcinoma cell KB-3-1; KB-3-1 viability, CellTiter-Glo ATP luminescence, 72 h; AID 1347075, 2019; 1.4% of 400,000 active; Potency, µM (doses to about 46.1 µM), hits mostly cytotoxic; note: % is set by controls: 0 for no effect and ±100 for the full control effect; nearly all actives have a fitted effect of over 60% in size
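Multi-concentration cytotoxicity screen in KB-3-1 cells grown in DMEM lacking phenol red with 10% FBS. After 72 h at 37 °C with compound, ATP-dependent luminescence was recorded.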
MCF10A rerep = A quantitative high throughput screen for small molecules that induce DNA re-replication in MCF 10a normal breast cells; Potency, µM (highest dose often 46.1 µM), for inactives: top-dose activity, positive = re-replication, hits mostly activators; MCF 10A DNA re-replication, Hoechst nuclear intensity, 48 h; 2.9% of 350,000 active; note: % of control where 0% means no effect; nearly all actives have a fitted effect of over 50% in size
KB-V1 MDR tox = qHTS assay for MDR1-selective chemotherapeutics: Primary screen using the drug-selected MDR subline cells KB-V1 | Potency, µM (series often up to 46.1 µM), most hits filed as cytotoxic | 3.4% of 400,000 active | KB-V1 MDR cells viability, CellTiter-Glo, 72 h; note: % is set by controls: 0 for no effect and ±100 for the full control effect; nearly all actives have a fitted effect of over 60% in size
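Compound-treated KB-V1 multidrug-resistant cells, 72 h, 37 degrees C; viability by CellTiter-Glo. Fitted qHTS curves give the values.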
An asterisk follows results filed as active; i = inactive; ? = inconclusive; . = no result shown; ! = not active in a repeat. Calls come from the whole dose curve; as a rule, active = well fitted curve in the direction sought with a large enough effect; inconclusive = small, poorly fitted or top-dose-only effect, or another doubt; inactive = no such curve, though single readings can be large; an effect the other way counts as inactive or inconclusive. Potency is the fitted concentration of half-maximal effect.

SMILES	SW480 rerep	ELG1 repair inh	KB-3-1 cytotox	MCF10A rerep	KB-V1 MDR tox
CC(CSc1nc2ccccc2s1)Cn1c(N2CCCC2)nc2c1c(=O)[nH]c(=O)n2C (stereo unspecified)	0%	15µM*	i	15%	i
CC(=O)c1c(C)n(-c2cccc(Cl)c2)c2ccc(OC(=O)c3ccccc3)cc12	.	.	i	.	i
CCC(=O)Nc1ccc(S(=O)(=O)Nc2cccc(C)c2)cc1OC	7%	0%	?	?	18µM*
Cc1cc(Nc2cccc(Cl)c2)nc2ccc(NC(=O)Cc3cccc(C(F)(F)F)c3)cc12	.	.	i	.	i
Cc1sc(-n2c(C)cc(/C=C3\SC(=S)NC3=O)c2C)c(C#N)c1C	8.2µM*	28%	?	-2%	i
Cc1ccnn1CC(=O)N/N=C/c1ccc([N+](=O)[O-])s1	?	13µM*	?	12%	i
CCOC(=O)c1ccc(CNC(=O)CSc2nc(NC(=O)c3ccccc3)c3c(C)c(C)oc3n2)cc1	-1%	15µM*	i	-1%	i
COc1ccc(N2CN=C3SCC(=O)N3C2)cc1	-23%	?	i	?	i
CN(C)S(=O)(=O)N1CCN(c2ccc([N+](=O)[O-])c(NC3CC3)c2)CC1	12%	-29%	i	0%	i
O=C(CSc1n[nH]c(-c2ccccc2)n1)Nc1ccccc1O	0%	-17%	i	0%	i
Cn1nc(C(F)(F)F)c(/C=N/OC(=O)c2ccccc2)c1SCc1ccccc1Cl	16µM*	?	?	18µM*	12µM*
O=S(=O)(Nc1cccc2ncccc12)c1cccs1	6.5µM*	4.1µM*	?	16µM*	?
CCCCNC(=O)CCn1c(=O)c2ccccc2n(Cc2ccc(Cl)cc2)c1=O	?	?	i	-7%	15µM*
CCCc1nnc(NC(=O)C2CCN(C(=O)C3CC(=O)N(c4ccc(C)cc4)C3)CC2)s1 (stereo unspecified)	29%	-6%	i	14%	i
O=C1Nc2ccc(I)cc2C1=Cc1cc(Br)c(O)c(Br)c1	.	.	i	.	i
COc1cccc2c1C(=O)c1c(O)c3c(c(O)c1C2=O)C[C@](O)(C(=O)CO)C[C@@H]3O[C@H]1C[C@H](N)[C@@H](O)[C@H](C)O1	-8%	.	.	-4%	.
CC(=O)c1cc(C(c2csc(C(C)=O)c2)c2csc(C(C)=O)c2)cs1	1%	-8%	i	0%	i
COc1ccc(N2CC(C(=O)N3CCCC(C)C3)CC2=O)cc1 (stereo unspecified)	18µM*	-7%	i	3%	i
CN(Cc1ccco1)c1ncnc2ccc(-c3ccc4c(ccn4C)c3)cc12	3.7µM*	-23%	?	?	i
CCc1nc2ccccc2c(C(=O)OCC(=O)NCCCN2CCCC2=O)c1C	-10%	10%	i	-3%	i
O=C(COc1ccc(Br)cc1Cl)N1CCN(c2ccccn2)CC1	-2%	-4%	i	3%	i
CCOC(=O)n1c(=O)oc2cc(S(=O)(=O)N3CCCCC3)ccc21	-6%	7%	i	?	23µM*
CCOc1cc(C2C3=C(CCCC3=O)NC3=C2C(=O)CCC3)ccc1OCCO	-6%	17%	i	-1%	i
COc1cc(NC(=O)c2ccccc2)c(OC)cc1NC(=O)CN1CCN(c2ccccn2)CC1	-2%	?	i	16%	i
Cc1ccc2nc(-c3ccccn3)c(Nc3ccccc3C)n2c1	3.7µM*	-11%	?	?	0.73µM*
SMILES	SW480 rerep	ELG1 repair inh	KB-3-1 cytotox	MCF10A rerep	KB-V1 MDR tox
c1ccc(Cn2c(-c3cncs3)nc3ccccc32)cc1	4%	?	i	20%	i
O=C(Nc1cccnc1)c1ccc(COc2cc(Cl)ccc2Cl)o1	4%	?	?	?	23µM*
COc1cc(C#Cc2ccc3cc(CCO)oc(=O)c3c2)cc(OC)c1	0%	?	i	126%	i
Cc1ccccc1Cn1nnc2c(=O)[nH]c(C3CCCN(C(=O)c4ccc(C(C)(C)C)cc4)C3)nc21 (stereo unspecified)	.	.	?	.	i
NC(=O)c1ccccc1NC(=O)N1CCOCC1	?	-5%	i	1%	i
O=S1(=O)Nc2c(ccc3cccnc23)-c2ccccc21	-2%	?	18µM*	-6%	?
COc1ccc(CNC(=O)c2cn(Cc3ccccc3OC)c(=O)s2)cc1	.	.	i	.	7.3µM*
COc1ccc(NC(=O)CSc2nnc(-c3ccc(C)cc3)o2)cc1	.	.	i	.	i
C=CCn1c(SCC(=O)Nc2ccccc2C)nc2sc(C)c(C)c2c1=O	?	-12%	i	?	?
COc1ccc(N2CCN(C(=S)NC(C)c3ccccc3)CC2)cc1 (stereo unspecified)	-2%	?	i	5%	i
Cc1cccc2cc(/C=N/NC(=O)c3ccccc3O)c(Cl)nc12	.	23µM*	i	7.3µM*	?
CC1CCN(c2c(NCc3ccc(C(=O)N(C)C4CCCCC4)cc3)c(=O)c2=O)CC1	0%	?	i	2%	i
COc1ccc(O)c(/C=N/NC(=O)c2c(C)nnn2-c2nonc2N)c1	7.3µM*	?	i	1%	i
COc1ccccc1-n1c(C)nc2cc(C(=O)NCCN3CCOCC3)ccc21	3.7µM*	0%	i	-9%	?
CC(C)COc1ccc(-c2nnn(CC(=O)N3CCCC3)n2)cc1	-3%	?	i	8%	i
CCOc1ccc(/C=N/NC(=S)NC2CC3CC2C2C=CCC32)cc1 (stereo unspecified)	10%	?	i	6.5µM*	i
CCn1cc(C(=O)NCCCOC)c(=O)c2cc(S(=O)(=O)N(C)C3CCCCC3)ccc21	-9%	?	?	3%	i
Cc1nn(-c2ccccc2)c(Cl)c1/C=C1\SC(=S)NC1=O	21µM*	?	i	10µM*	i
O=C(NCc1ccco1)c1cc(-c2ccncc2)nc2ccccc12	4%	?	i	-17%	i
COc1ccc(C2=NN(CN3C(=O)C(=O)c4ccccc43)C(c3ccc(Br)cc3)C2)cc1 (stereo unspecified)	1%	?	i	?	i
Cc1ccc(CNC(=O)CSCc2nc(-c3cccc(C)c3)oc2C)cc1	.	.	?	.	i
CC(=O)c1cc(-c2ccccc2)n(CC(=O)N2CCC(C)CC2)c1C	-9%	-8%	i	5%	5.8µM*

From PubChem
